# Assay results published in PubChem BioAssay (NCI).
# About 79,000 compounds went through this panel and 15% of them were active in at least one assay; those are over-represented in the sample as a whole. Unmarked numbers belong to inactive results. Activity calls are given as the source filed them. Rule as the data show it: active = growth inhibition above about 70%; inactive = the rest.
# Experiment: NCI Yeast Anticancer Drug Screen. Data for the rad18 strain (AID 177)
# Conditions: S. cerevisiae rad18 mutant growth inhibition, stronger effect = higher value
# Method: Growth inhibition of yeast strains with defined genetic alterations is measured as a screen for potential anti-cancer activity. Selected strains with alterations in DNA damage repair or cell cycle control were exposed to compounds and growth inhibition was measured relative to vehicle treated controls. The strain used in this assay is rad18
SMILES,growth inhibition (at 1.2 µM),growth inhibition (at 3.7 µM),growth inhibition (at 11.0 µM),growth inhibition (at 33.0 µM),growth inhibition (at 100.0 µM)
CC(=O)Nc1ccc2c(c1)-c1ccccc1C2=O,-3%,-5%,-3%,14%,89% (active)
CCOc1ccccc1N=Cc1c2ccccc2cc2ccccc12,-3%,21%,97% (active),98% (active),97% (active)
COC(=O)Oc1cc(Cl)c(Cl)cc1Cl,0%,5%,6%,9%,20%
NC(=S)NC(=S)Nc1ccccc1,-3%,-1%,3%,21%,95% (active)
CC[N+](CC)(CC)c1ccccc1,3%,10%,6%,3%,10%
CCOC(=O)c1ccc(NC(=O)O/N=C(/Cl)C(C)C)cc1,-5%,-5%,-1%,12%,98% (active)
CN(C)/C=C/c1nnc([N+](=O)[O-])s1,0%,5%,21%,56%,97% (active)
COC(=O)Nc1cn2ccc(C(Cl)=C(Cl)Cl)cc2n1,-16%,-22%,-13%,-39%,-46%
